WRN inhibitor = WRN helicase (human) inhibition | Q14191 | WRN helicase unwinding, fluorescent forked duplex, kinetic | Potency, µM (series often up to 114 µM), without a hit: at the top dose activity change, negative = inhibition, usual class: inhibitors | actives 0.46% (n = 360,000) | AID 651768; further: potency means the concentration at half of the fitted maximal effect; on the % scale 0 is the no-effect control and ±100 the full control effect; nearly all actives have a fitted effect of over 55% in size
Target sequence (Q14191 whole entry, looked up): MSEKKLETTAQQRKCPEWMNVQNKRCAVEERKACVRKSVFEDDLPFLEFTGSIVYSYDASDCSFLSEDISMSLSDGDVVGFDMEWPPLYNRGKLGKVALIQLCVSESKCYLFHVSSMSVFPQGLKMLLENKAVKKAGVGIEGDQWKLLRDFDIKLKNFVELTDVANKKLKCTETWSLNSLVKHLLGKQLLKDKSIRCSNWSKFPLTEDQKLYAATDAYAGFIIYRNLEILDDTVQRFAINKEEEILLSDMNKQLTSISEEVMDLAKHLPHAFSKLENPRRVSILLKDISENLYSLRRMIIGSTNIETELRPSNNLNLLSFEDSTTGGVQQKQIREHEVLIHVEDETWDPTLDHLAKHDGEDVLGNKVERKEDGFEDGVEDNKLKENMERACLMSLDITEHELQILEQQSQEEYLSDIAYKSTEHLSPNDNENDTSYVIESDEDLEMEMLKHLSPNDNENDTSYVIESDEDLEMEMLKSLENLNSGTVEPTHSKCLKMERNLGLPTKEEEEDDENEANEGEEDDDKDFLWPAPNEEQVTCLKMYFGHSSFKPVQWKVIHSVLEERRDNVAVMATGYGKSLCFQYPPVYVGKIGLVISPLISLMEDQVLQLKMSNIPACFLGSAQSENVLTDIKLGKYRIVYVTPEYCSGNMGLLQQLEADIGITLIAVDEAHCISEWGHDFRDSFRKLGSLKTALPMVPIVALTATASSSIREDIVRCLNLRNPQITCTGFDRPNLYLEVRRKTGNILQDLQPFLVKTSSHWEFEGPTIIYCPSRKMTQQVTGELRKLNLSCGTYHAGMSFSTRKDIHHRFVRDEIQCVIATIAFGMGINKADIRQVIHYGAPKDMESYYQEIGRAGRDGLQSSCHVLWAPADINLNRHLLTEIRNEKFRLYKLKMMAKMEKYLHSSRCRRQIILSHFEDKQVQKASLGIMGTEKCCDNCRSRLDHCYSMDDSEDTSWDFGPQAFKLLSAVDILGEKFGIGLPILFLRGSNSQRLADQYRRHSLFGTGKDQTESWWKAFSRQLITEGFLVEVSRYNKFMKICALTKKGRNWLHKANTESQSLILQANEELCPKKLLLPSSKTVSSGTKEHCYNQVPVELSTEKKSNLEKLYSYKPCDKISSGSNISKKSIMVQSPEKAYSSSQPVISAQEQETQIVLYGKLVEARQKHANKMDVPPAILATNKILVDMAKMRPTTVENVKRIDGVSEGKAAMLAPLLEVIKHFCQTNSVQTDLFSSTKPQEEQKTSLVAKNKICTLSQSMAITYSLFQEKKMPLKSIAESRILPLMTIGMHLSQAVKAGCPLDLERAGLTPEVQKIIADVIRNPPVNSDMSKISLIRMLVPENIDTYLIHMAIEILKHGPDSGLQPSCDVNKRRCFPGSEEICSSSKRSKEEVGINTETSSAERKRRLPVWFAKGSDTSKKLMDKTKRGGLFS
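Fluorescence dequenching readout, ex 525 nm/em 598 nm, kinetic mode: forked duplex DNA (100 nM final) with adjacent fluorophore and quencher unwound by WRN (20 nM final) with 2 mM ATP. Compound preincubation 15 min, room temperature.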
POLB inh = inhibitors of human DNA polymerase beta; Pol beta primer extension/strand displacement, fluorescence kinetic; Potency, µM (series often up to 114 µM), without a hit: top-dose activity change, negative = inhibition, most hits filed as inhibitors; actives 1.3% (n = 340,000); AID 485314; further: potency means the concentration at half of the fitted maximal effect; on the % scale 0 is the no-effect control and ±100 the full control effect
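Human Pol beta at 10 nM; strand-displacement substrate 50 nM final. Compound exposure 15 min at room temperature before start, reaction 10 min at room temperature.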
POLI inh = inhibitors of human DNA polymerase iota; actives 1% (n = 390,000); Potency, µM (series often up to 115 µM), for the others: top-dose activity, negative = inhibition, actives largely listed as inhibitors; Pol iota fluorescent replication assay, 10 min; further: potency means the concentration at half of the fitted maximal effect
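Pol iota at 10 nM preincubated 15 min with compounds at room temperature; reaction started with fluorescent substrate, 50 nM final. Fluorescence read kinetically at 0 and 10 min; buffer-only wells as negative control.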
POLK inh = blocks human DNA polymerase kappa activity; Potency, µM (titrated, usually from 107 µM), for the others: at the highest dose activity, negative = inhibition, hits mostly inhibitors; purified Pol kappa, fluorescent DNA synthesis assay, 10 min; AID 588579; Q9UBT6; actives 0.53% (n = 400,000); further: potency means the concentration at half of the fitted maximal effect; on the % scale 0 is the no-effect control and ±100 the full control effect
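Readout: fluorescence, taken kinetically at 0 and 10 min. Conditions: 10 nM Pol kappa, 15 min RT compound preincubation, 50 nM substrate final. Controls: enzyme-free buffer wells.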
PI5P4Ka inh = PI5P4K alpha (human) kinase inhibition; P48426; PI5P4Kalpha enzyme, ADP-Glo luminescence, 60 min; active compounds read low; max response, %; actives 1.2% (n = 330,000); AID 652105; active means max response of -50% or lower; inconclusive means between -30% and -50%; inactive means -30% or higher; further: value at the top dose of about 77 µM; on the % scale 0 is the no-effect control and ±100 the full control effect
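Enzyme plus substrate dispensed, test compounds pinned in, then ATP (5 microM final) added. After 60 min at RT, ADP-Glo reagent 1 for 45 min and reagent 2 for 30 min preceded luminescence imaging.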
POLH inh = blocks human DNA polymerase eta activity; actives 1.2% (n = 390,000); Q9Y253; Potency, µM (highest dose often 114 µM), without a hit: at the top dose activity change, negative = inhibition, most hits filed as inhibitors; recombinant Pol eta, fluorescent DNA replication assay; further: potency means the concentration at half of the fitted maximal effect; on the % scale 0 is the no-effect control and ±100 the full control effect
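Fluorescent replication assay: 50 nM final substrate added after a 15 min room-temperature compound preincubation with 10 nM enzyme. Signal taken at 0 min and again at 10 min.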
TbPGK inh = blocks T. brucei phosphoglycerate kinase | Potency, µM (highest dose often 57.5 µM), without a hit: at the highest dose activity change, negative = inhibition, actives largely listed as inhibitors | actives 79% (n = 500) | TbPGK coupled GAPDH assay, Kinase-Glo luminescence | shares compounds with POLK inh; further: potency means the concentration at half of the fitted maximal effect; on the % scale 0 is the no-effect control and ±100 the full control effect; nearly all actives have a fitted effect of over 65% in size
Pol iota confirm = Inhibitors of human DNA polymerase iota, confirmation; shares compounds with POLK inh; AID 720496; actives 77% (n = 1,500); Potency, µM, actives largely listed as inhibitors; Pol iota primer extension, TAMRA/BHQ fluorescence; further: potency means the concentration at half of the fitted maximal effect
* hit, by the source's call; i = inactive; ? = inconclusive; . = not tested or not shown; [ ] = dose if it differs, or a comment. Most compounds without a hit are left out; they make up all but 2.8% or so of the library. Unless noted, the call rests on the fitted dose curve; in most records, active means well fitted curve in the direction sought with a large enough effect; inconclusive means small, poorly fitted or top-dose-only effect, or another doubt; inactive means no such curve, though single readings can be large; an effect the other way counts as inactive or inconclusive.

SMILES	WRN inhibitor	POLB inh	POLI inh	POLK inh	PI5P4Ka inh	POLH inh	others
Cc1ccc(NC(=O)C(Cc2ccccc2)N2Cc3ccccc3C2=O)cc1Cl (stereo not drawn)	.	1%	4%	0%	.	-19%
CC(C)(C)C1CCc2c(sc(NC(=O)CCC(=O)O)c2C(=O)Nc2ccccc2C(F)(F)F)C1 (stereo not drawn)	.	?	?	-25%	.	?	Pol iota confirm=?
CC(C)=CCc1cc(-c2oc3cc(O)cc(O)c3c(=O)c2O)ccc1O	-4%[11.6 µM]	.	?	-14%	-55*	?	TbPGK inh=-28%
CC(NC(=O)/C(=C/c1ccc(OC(F)F)cc1)c1ccccc1)c1ccccc1 (stereo not drawn)	6%	-21%	20%	-21%	12	-18%
CCOC(=O)c1cc(-c2ccccc2)n(CCC(=O)Nc2nc3c(C)cccc3s2)c1C	.	-24%	26%	-13%[60.1 µM]	.	-19%
Cc1ccc(CNC(=O)c2nnn(CC(=O)Nc3cccc(C)c3C)c2N)cc1	-16%[11.6 µM]	?	15%	-10%	1	?	Pol iota confirm=27*
NNc1nc2c(Cl)c(Cl)ccc2s1	?	?	14µM*	?	?	?	TbPGK inh=?;Pol iota confirm=67*
C=CCN1C=C2C(=O)C(C)(OC(=O)c3cnc4ccccc4n3)C(=O)C=C2C=C1/C=C/COC (stereo not drawn)	-35%[57.1 µM]	.	?	?	-2	25µM*	Pol iota confirm=?
CC(C)(C)OC(=O)N1C2C=CC1C1=COCCN1C2=O (stereo not drawn)	.	.	-3%	5%	.	.
COc1ccc(-c2nc(-c3ccccn3)no2)cc1	-3%	-1%	8%	11%	?	-4%	TbPGK inh=5.8µM*
CCn1c(C)cc(C(=O)COC(=O)c2ccccc2[N+](=O)[O-])c1C	3%	.	3%	-5%	-12	-19%	TbPGK inh=15µM*
CSCCC(NC(=O)OCc1ccccc1)C(=O)NCc1cccnc1 (stereo not drawn)	-2%[57.1 µM]	27%	18%	2%	-1	-6%
CCCCCCCC1CC(/C(C)=N/NC(N)=O)OC1=O (stereo not drawn)	-22%	48%	183%	-12%	-14	-22%
Cc1ccc(CNC(=O)/C=C/c2ccc(Br)o2)cc1	0%	-14%	108%	-15%	-16	-7%
Cc1nn(C)cc1C1C(C#N)=C(N)N(c2cccnc2)C2=C1C(=O)CCC2 (stereo not drawn)	8%	37%	220%	-10%	-5	-13%
Cc1ccc2nc(-c3ccccc3)cn2c1	-13%	8%	37%	9%	?	-4%	TbPGK inh=12µM*
COc1ccccc1NC(=O)c1cc2ccccc2o/c1=N\O	100µM*	20µM*	79µM*	-39%	-2	?	Pol iota confirm=?
C[C@H](CO)N1C[C@H](C)[C@@H](CN(C)Cc2ccc(Cl)c(Cl)c2)Oc2c(NS(=O)(=O)c3cn(C)cn3)cccc2C1=O	-1%	.	10%	-6%	4	2%
O=C1CC(=O)N(Cc2ccco2)C(=S)N1	10µM*	7.9µM*	?	3.2µM*	?	3.2µM*	TbPGK inh=-97%
O=C(NCc1ccccc1C(F)(F)F)c1cccc2c1C(=O)c1ccc(N3CCOCC3)cc1S2(=O)=O	-25%[11.6 µM]	.	?	-3%	-1	?
C#CCOc1ccc(/C=C2/C(=O)N(c3ccc(S(N)(=O)=O)cc3)N=C2C)cc1OC	-16%	.	.	.	-22	?
CC(C)CCN1CCN(Cc2ccc3nsnc3c2)CC1CCO (stereo not drawn)	-10%	-1%	25%	-18%	-2	-2%	TbPGK inh=-8%
C=CC(=O)N1CCC[C@@H](n2nc(-c3ccc(Oc4ccccc4)cc3)c3c(N)ncnc32)C1	.	.	7%[229 µM]	-2%[229 µM]	.	.
O=C(Nc1ccc(Cl)cc1Cl)c1ccc2c(c1)OCCO2	0%	.	12%	-2%	18	-7%
CCOc1ccc(/C=N/NC(=O)c2cc3c(OC)cccc3[nH]2)cc1	-9%[11.6 µM]	50µM*	25µM*	-37%	0	?	Pol iota confirm=?
SMILES	WRN inhibitor	POLB inh	POLI inh	POLK inh	PI5P4Ka inh	POLH inh	others
CCc1nn2c(=O)cc(COc3cccc(NC(=O)c4ccco4)c3)nc2s1	-21%	?	50µM*	?	?	?	Pol iota confirm=?
Cc1ccc(NC(=O)CSc2nnc(CNC(=O)c3ccco3)n2C)cc1C	15%	.	31%	-2%	1	-20%
Cc1nnc(SCC(=O)NC(=O)NCc2ccco2)s1	-9%	-12%	-4%	-8%	7	-1%
N#C/C(=N\Nc1ccc([N+](=O)[O-])cc1)C(N)=S	-22%	-1%	?	-9%	?	-27%
COc1ccc(-c2cc3nc(C)cc(N)n3n2)cc1	-29%	0%	41%	-7%	?	-20%	TbPGK inh=9.2µM*
COc1cccc(NC(=O)Cn2cc(C(=O)c3ccc(C)cc3)c(=O)c3cc(OC)ccc32)c1	.	20µM*	?	2%	.	79µM*	Pol iota confirm=47*
Cc1ccc(NC(=O)CN2C(=O)S/C(=C/c3ccc(-c4cccc(C(=O)O)c4)o3)C2=O)cc1	?	11µM*	25µM*	32µM*	?	5.6µM*	TbPGK inh=12µM*
COc1cc([N+](=O)[O-])ccc1NC(=O)COC(=O)c1ccc(NC(N)=O)cc1	-16%[11.6 µM]	?	-18%	-8%	2	?	Pol iota confirm=42*
CCC(Sc1nc2ccncc2[nH]1)C(=O)Nc1cc(C)ccc1C (stereo not drawn)	.	1%	?	-4%	.	-14%
O=c1cc2oc3cc(O)c(O)cc3c(-c3ccccc3O)c-2cc1O	i	40µM*	-27%	4.5µM*	-88*	?	TbPGK inh=1.2µM*
N#CNc1nc(O)cc(=O)[nH]1	-35%	-26%	?	79µM*	-78*	?	TbPGK inh=?
CC(C)CCNC(=O)c1ccc(Cn2c(=S)[nH]c3ccccc3c2=O)cc1	-6%[11.6 µM]	?	?	0%	1	?	Pol iota confirm=?
O=c1[nH]c2ccc(S(=O)(=O)Nc3ccc(Cl)cc3)cc2o1	-5%	20%	-7%	2%	-5	-11%
COc1cc(/C=C2\C(=N)N3N=C(S(C)(=O)=O)SC3=NC2=O)ccc1OC(=O)c1cccs1	-16%	-3%	-5%	-4%	-24	?
COc1cc(/C=N/NC(=O)c2ccc3nc[nH]c3c2)cc(OC)c1OC(C)=O	21%	.	.	.	-8	9%
C/C(=N\NC(=O)c1cc(O)cc(O)c1)c1ccc(NC(=O)Cc2ccccc2)cc1	20µM*	1.6µM*	5µM*	22µM*	-90*	3.2µM*	TbPGK inh=1.8µM*
CCOC(=O)c1c(C)[nH]c(N=Nc2ccc(C)cc2C)c1C	-7%	-13%	2%	-11%	19	-11%
